Bioassay records (PubChem)
A selection: hits, their analogues and other compounds. The true share with any hit is near 9.9%.
MCF10A rereplic = A quantitative high throughput screen for small molecules that induce DNA re-replication in MCF 10a normal breast cells | MCF 10A DNA re-replication, Hoechst nuclear intensity, 48 h | Potency, µM (series often up to 46.1 µM), actives largely listed as activators | hit rate 2.9% among 350,000 | AID 624296, 2012; further: nearly all actives have a fitted effect of over 50% in size
KB-V1 MDR tox = qHTS assay for MDR1-selective chemotherapeutics: Primary screen using the drug-selected MDR subline cells KB-V1. AID 1347076, 2019. hit rate 3.4% among 400,000. Potency, µM (titrated, usually from 46.1 µM), usual class: cytotoxic. KB-V1 MDR cells viability, CellTiter-Glo, 72 h; further: nearly all actives have a fitted effect of over 60% in size
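qHTS viability screen in drug-selected KB-V1 MDR cells: 72 h compound treatment at 37 degrees C, ATP luminescence end point.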
IL1B secr inh = qHTS for Inhibitors of Inflammasome Signaling: IL-1-beta AlphaLISA Primary Screen | THP-1 LPS/ATP IL-1B secretion, AlphaLISA, 16 h; active compounds read low | activity change, % at 57.5 µM | hit rate 4.7% among 360,000 | AID 743279, 2014; in the data active means activity change below about -50%; inconclusive means mostly about -30% to -49%
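THP-1 cells pretreated 1 hr with compounds (up to 57.5 uM final), then stimulated with LPS (250 ng/mL final) plus ATP (1.25 mM final); secreted IL-1B measured by AlphaLISA after 16 hr, decreased signal indicating inhibition.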
SW480 rereplic = A quantitative high throughput screen for small molecules that induce DNA re-replication in SW480 colon adenocarcinoma cells; SW480 DNA re-replication, Hoechst DNA content imaging, 48 h; Potency, µM (highest dose often 46.1 µM), usual class: activators; hit rate 1.8% among 340,000; AID 624297, 2012; further: nearly all actives have a fitted effect of over 55% in size
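Quantitative HTS format with DMSO vehicle controls; 48 hr drug incubation at 37 C, then 40 min Hoechst staining and scanning imager measurement at 405 nm excitation.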
KB-3-1 cytotox = qHTS assay for MDR1-selective chemotherapeutics: Primary screen using the parental adenocarcinoma cell KB-3-1; Potency, µM (series often up to 46.1 µM), most hits filed as cytotoxic; hit rate 1.4% among 400,000; KB-3-1 viability, CellTiter-Glo ATP luminescence, 72 h; AID 1347075, 2019; further: nearly all actives have a fitted effect of over 60% in size
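Cytotoxicity in the drug-sensitive parental line KB-3-1 was scored as loss of CellTiter-Glo luminescence following 72 h incubation with compound. Values come from curve fitting of normalized concentration-response data.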
Hits are given with their value; 0 = inactive; ? = inconclusive; - = no result shown; ! = not active in a repeat; [ ] = another dose, or the depositor's remark. Unless noted, the call rests on the fitted dose curve; in most records, active means well fitted curve in the direction sought with a large enough effect; inconclusive means small, poorly fitted or top-dose-only effect, or another doubt; inactive means no such curve, though single readings can be large; an effect the other way counts as inactive or inconclusive.

SMILES	MCF10A rereplic	KB-V1 MDR tox	IL1B secr inh	SW480 rereplic	KB-3-1 cytotox
O=C1NC(=O)N(c2ccccc2)C(=O)/C1=C/C=C/c1ccco1	?	?	-100	15µM	?
COc1ccc(/C=N\N=C(N)N)cc1	?	?	0	?	?
Cc1ccc(N2C(=O)NC(=O)/C(=C\C=C\c3ccco3)C2=O)cc1C	5.8µM	?	-105	?	?
CSc1ccc(C(=O)C2CCCN(Cc3cc4ccccc4[nH]3)C2)cc1 (stereo not given)	0[9.22 µM]	?	-100	0	0
CN(C)CC(C(=O)Cc1ccccc1)c1ccccc1 (stereo not given)	13µM	?	-96	4.6µM	8.2µM
CCOC(=O)C1(c2ccccc2)CCN(CCC(C#N)(c2ccccc2)c2ccccc2)CC1	?	?	0	2.8µM	0
O=c1[nH]c(=O)n(-c2ccccc2F)c(O)c1C=NCCC1=CCCCC1	0	?	0	0	0
N#Cc1ccccc1Cn1cc(C(=O)c2ccccc2F)c2ccccc21	0	2.31µM	0	0	0
C=CCn1cc(C=C2C(=O)NC(=O)NC2=O)c2ccccc21	0	0	0	0	0
Nc1c2c(nc3sc4c(c13)CCCC4)CCCC2	?	0	-88	0	0
Cc1ccc2c(c1)[C@@H]1CN(C)CC[C@H]1N2	0	-	-	0	-
CCC(=NCc1cc(OC)cc(OC)c1)c1c(O)[nH]c(=O)[nH]c1=O	0	0	0	0	0
COC(=O)C1=C(c2ccc(Cl)c(C(F)(F)F)c2)C[C@@H]2CC[C@H]1N2C(=O)NCc1ccco1	0	0	-65	0	0
Cc1ccc(C)c(Cn2c(C(=O)O)c(C=O)c3ccccc32)c1	?	0	0	0	0
NC(=O)c1cn(C2OC(CO)C(O)C2O)c2ncnc(N)c12 (stereo not given)	?	0.0073µM!	-81!	0.058µM	0.021µM
C[C@]12CC[C@H](O)C[C@H]1CCC1C2CC[C@]2(C)[C@@H](c3ccc(=O)oc3)C[C@H]3O[C@]132 (stereo not given in full)	13µM	?	-	?	?
CC[C@H](C)[C@@H](C(=O)N1CCCC1c1nccs1)N(C)C(=O)[C@H](CC(C)C)N(C)C(=O)[C@H](Cc1ccc(OC)cc1)N(C)C(=O)/C=C(\C)OC (stereo not given in full)	?	0	0	21µM	0
NS(=O)(=O)c1ccc(N=Cc2c(O)n(C3CCCCC3)c(=O)n(C3CCCCC3)c2=O)cc1	0	0	-100	0	0
COC(=O)C1=C(c2ccc(Cl)c(C(F)(F)F)c2)C[C@@H]2CC[C@H]1N2C(=O)NCCOc1ccccc1	0	0	-81	0	0
CCOC(=O)C1(c2ccccc2)CCN(CCC(=O)Nc2ccc(C(=O)OC)cc2)CC1	?	0	0	0	0
Nc1c2c(nc3sc4c(c13)CCCC4)CCCCC2	?	0	0	0	?
O=c1[nH]c2ccccc2n1C1CCN(C(CCc2ccccc2)c2nnnn2C2CCCCC2)CC1 (stereo not given)	-	?	-61	-	?
C[C@H]1CCC/C=C/C2C[C@H](O)CC2[C@H](O)/C=C/C(=O)O1 (stereo not given in full)	0.26µM	0.41µM	-64	?	0.026µM
NC(N)=N/N=C/c1ccc(N2CCOCC2)cc1	?	0	0	6.5µM	?
CCCCCCC(C)(C)c1ccc([C@@H]2C[C@H](O)CC[C@H]2CCCO)c(O)c1	0	?	-67	0	?
SMILES	MCF10A rereplic	KB-V1 MDR tox	IL1B secr inh	SW480 rereplic	KB-3-1 cytotox
O=C(Cn1c(=O)oc2cc(S(=O)(=O)N3CCCC3)ccc21)Nc1cccc(C(F)(F)F)c1	?	0	0	0	0
Cc1ccc(NC(=O)c2snnc2C)cc1Cl	0	10µM	0	0	?
C[n+]1c(-c2ccccc2)cc(CCCCc2cc(-c3ccccc3)[n+](C)c(-c3ccccc3)c2)cc1-c1ccccc1	?	0	-100	0	?
CCCC(=O)OC(C(Cl)(Cl)Cl)P(=O)(OC)OC (stereo not given)	0	-	-	0	-
O=C1CC(c2c(F)cccc2Cl)c2c(c3ccccc3oc2=O)O1 (stereo not given)	-	0	-	-	0
CCOc1ccc(Cl)cc1CNCCc1ccc(F)cc1	?	0	-57	0	0
CC1(C)CC(=O)c2cc(OCC(=O)N3CCN(Cc4ccccc4)CC3)ccc2O1	0	0	0	?	0
COC1C(O)C(C)OC(OC2CCC3(C)C(CCC4C3C(O)CC3(C)C(C5=CC(=O)OC5)CCC43O)C2)C1O (stereo not given)	0.26µM	0.18µM	0	1.3µM	0.21µM
O=C(C(=O)N1CC=C(c2ccccc2)CC1)c1c[nH]c2ccccc12	?	?	0	0	0
CC12CCC(O)CC1CCC1C2CCC2(C)C(C3=CC(=O)OC3)CCC12O (stereo not given)	?	0.73µM	-65	5.8µM	1.2µM
CCC(=O)Nc1cc(C(=O)O)ccc1S(=O)(=O)c1ccc(C)cc1	0	0	0	0	0
COc1cc(/C=N/NC(=O)CN2CCCCC2)ccc1OCc1ccccc1	0	0	0	?	0
CN1CC(C(=O)c2ccccc2)C(c2ccccc2)C1 (stereo not given)	0	0	0	0	0
O=C1NC(=O)C(=Cc2ccc(-c3ccc(F)cc3O)o2)C(=O)N1	?	0	-76.9	?	0
Cn1c(=O)n(C)c2cc(CNCCc3ccc(F)cc3)ccc21	-	0	-	-	0
Oc1ccccc1-[n+]1c(-c2ccccc2)cc(-c2ccccc2)cc1-c1ccccc1	0	0	?	0	?
OC[C@H]1OC(O)C[C@@H](O)[C@@H]1O (stereo not given in full)	0	0	0	0	0
COc1ccc(-c2cc(-c3ccccc3)[n+](C)c(-c3ccccc3)c2)cc1	0	0	-90	?	3.3µM
CCOC(=O)CCCc1cc[c]([Sb](=[O])([OH])[OH])cc1	-	0	-	-	0
C[C@@]12C(=O)N(Cc3ccco3)CC(=O)N1[C@H]1c3ccccc3OC[C@@H]1[C@@H]2c1ccccc1	0	0	0	0	0
Cc1ccc2c(c1)C1CN(C)CCC1N2C(=O)COc1ccc(N(C)S(=O)(=O)c2cccs2)cc1 (stereo not given)	0	0	0	?	0
CC(=O)Nc1ccccc1C(=O)OCc1ccc(C(=O)c2ccccc2)cc1	?	6.5µM	-55	0	?
